High-throughput results as filed in PubChem BioAssay.
AMA1-RON2 inh = disrupts binding of P. falciparum AMA1 to RON2. Potency, µM (highest dose often 58.2 µM), usual class: inhibitors. 0.2% of 360,000 active. AlphaScreen AMA1-biotinylated RON2 peptide binding; note: nearly all actives have a fitted effect of over 45% in size
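AMA1 (3D7) with his tag at 25 nM final met compounds first, then biotinylated RON2 peptide at 25 nM; detection used donor plus acceptor beads, 10 µg/mL apiece, read by AlphaScreen after 30 min at room temperature.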
CHX counter = counter-screen hit for Shiga toxin inhibitors, cycloheximide. cell reporter, cycloheximide protein synthesis inhibition counterscreen. max response, %. 12% of 300,000 active; in the data active = max response mostly above about 13%, no sharp cut-off; inactive = mostly below about 14%; note: read at 38.3 µM for the half of the compounds with a filed dose
Pf growth 48h = P. falciparum growth inhibition at 48 hours (one generation); 5.9% of 310,000 active; P. falciparum luciferase growth in erythrocytes, 48 h; Potency, µM (series often up to 28.7 µM), usual class: inhibitors
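Erythrocytes infected with P. falciparum carrying an integrated firefly luciferase reporter (2% hematocrit, 0.1% parasitemia final) were exposed to compounds in RPMI 1640 with 0.5% Albumax at 37 C, 5% CO2. Growth inhibition was scored as reduced luminescence.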
Pf growth 96h = inhibits malaria parasite growth, 96 h. P. falciparum luciferase reporter growth, 96 h. Potency, µM (top dose mostly 28.7 µM), usual class: inhibitors. 6.9% of 320,000 active. AID 504834
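Cell-based qHTS: luciferase-tagged P. falciparum in erythrocytes (2% hematocrit, 0.05% parasitemia final) incubated with compounds for 96 hours, 37 C, 5% CO2; luciferase detection reagent then added and luminescence measured.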
SARS PLpro yeast = SARS-CoV PLP inhibition in yeast; S. cerevisiae expressing SARS-CoV PLpro, growth rescue; 0.19% of 330,000 active; AID 485353; Potency, µM (titrated, usually from 32.9 µM), actives largely listed as activators; calls by dose curve; note: nearly all actives have a fitted effect of over 55% in size
Shiga toxin inh = inhibitors of Shiga toxin in Vero cells; Vero cells, Shiga toxin protein synthesis inhibition reporter; inhibition, % at 38.7 µM; 9.2% of 290,000 active; AID 2315; in the data active = inhibition mostly above about 28%, no sharp cut-off; inactive = mostly below about 43%
Hits are given with their value; 0 = inactive; ? = inconclusive; - = not tested or not shown; ! = not confirmed by another sample; [ ] = another dose, or the depositor's remark. Compounds with a hit are over-represented: about 19% of the library has one in this group of screens. Unless noted, calls come from the whole dose curve; as a rule, active = well fitted curve in the direction sought with a large enough effect; inconclusive = small, poorly fitted or top-dose-only effect, or another doubt; inactive = no such curve, though single readings can be large; an effect the other way counts as inactive or inconclusive.

SMILES	AMA1-RON2 inh	CHX counter	Pf growth 48h	Pf growth 96h	SARS PLpro yeast	Shiga toxin inh
CCOC(=O)CSC1=Nc2ccccc2C2=NC(CC(=O)NCc3ccc(OC)cc3)C(=O)N12 (stereo not given)	0	0	6.6µM	-	0	0
CC(C)NC(=O)c1ccc(-c2ccc(F)c(F)c2)c2ccoc12	0	-	-	-	-	-
COc1cccc(O)c1CN1CCC(n2nccc2NC(=O)c2ccc3c(c2)OCO3)CC1	0	0	12µM	0	?	0
CCNc1nc(NC(C)C)nc(Oc2ccc(OCc3ccccc3)nn2)n1	0	0	?	0	0	0
O=C1C=C(c2ccccc2Oc2ccccc2)C[C@@H](c2ccc(F)cc2)C1	0	-	-	-	-	-
Cc1nc(-c2ccccn2)nc(N2CCOCC2)c1Cl	0	0	?	2.3µM	0	0
O=C(OCc1ccc(Br)cc1F)c1cc2ccccc2oc1=O	0	0	0	0	0	0
O=C(NCC(=O)N(Cc1cccs1)C(C(=O)NC1CCCC1)c1cccnc1)c1ccco1 (stereo not given)	0	0	0	0	0	0
O=C(C1CCCN(S(=O)(=O)c2ccc(Br)s2)C1)N1CCN(c2ccccc2)CC1 (stereo not given)	?	0	8.3µM	0	0	0
COc1ccc(Br)cc1C(=O)Nc1cc(C)cc(C)c1	0	0	0	?	0	0
Cc1ccc(NC(=O)c2ccccc2NS(=O)(=O)c2ccc(Cl)s2)cc1S(=O)(=O)N1CCOCC1	0	0	12µM	?	0	0
COc1ccc(/C=C2\CC/C(=C\c3ccc(OC)c(OC)c3)C2=O)cc1OC	?	0	0	?	0	0
O=c1[nH]c2nc(Br)[nH]c(=O)c2[nH]1	0	-	-	-	-	-
CC(=O)Nc1ccc(Sc2ncccc2C(=O)Nc2ccc(OC(F)(F)F)cc2)cn1	0	0	13µM	?	0	0
CCOC(=O)c1c(NC(=O)C2CCCO2)sc2c1CCC2 (stereo not given)	0	0	0	0	-	0
Cn1c(=O)c(=O)n(C)c2cc(S(=O)(=O)CCC(=O)Nc3ccccc3C(F)(F)F)ccc21	0	-	-	-	-	-
CC1(C)C2CC=C(/C=N/NC(=S)Nc3cccnc3)C1C2 (stereo not given)	0	0	?	?	0	0
O=C(c1ccccc1)n1ccc2ccccc21	0	31	0	0	0	137
Oc1ccccc1CNc1cccc2cccnc12	0	45.4	0	0	0	61.7
COc1ccc(-c2csc(NC(=S)NC(=O)/C=C/c3ccc(C(C)C)cc3)n2)cc1OC	0	23.0	?	?	0	0
O=C(CCS(=O)(=O)c1ccc(Br)s1)N1CCc2ccccc21	0	0	?	0	0	0
Cc1ccc2nc(C3CCCCC3)c(Cc3cccc(Cl)c3)n2c1	0	-	-	-	-	-
COc1cc(C(=O)N2C(=O)CCC2=O)cc(OC)c1OC	0	0	0	?	0	0
c1ccc2c(c1)OCC(C1=NCCN1)O2 (stereo not given)	0	0	?	4.78µM!	0	0
COc1ccc(Cl)cc1C(=O)NC1=NCCS1	0	16.2	0	0	0	0
SMILES	AMA1-RON2 inh	CHX counter	Pf growth 48h	Pf growth 96h	SARS PLpro yeast	Shiga toxin inh
COC(=O)c1sc(NC(=O)c2cc(C)on2)nc1C	0	27	0	0	0	36
Cc1cc(NC(=O)c2cc3cccc([N+](=O)[O-])c3[nH]2)ccc1F	0	55.6	?	?	0	85.8
COc1ccc2nc(SCC(=O)NC3CCCC3)c(C)cc2c1	0	0	0	0	0	0
Cc1cc(C)cc(NC(=O)Cn2nnc(C(=O)NCc3ccc4c(c3)OCO4)c2N)c1	0	0	0	0.104µM	0	0
CC1(C)CC(CCNC(=O)c2ccco2)CC(C)(C)N1	0	0	0	-	0	0
CCOc1ccc2nc(C)cc(Nc3ccc(N4CCOCC4)cc3)c2c1	-	0	2.1µM	2.6µM	?	0
CC(=O)c1ccc(Nc2nc(C)nc3c2oc2ccccc23)cc1	-	0	0	-	0	0
O=C(O)c1cc2ccc3ccccc3c2oc1=O	0	0	0	?	0	0
Cc1ccc(N(CC(=O)NC(C)C)C(=O)CCC(=O)Nc2nccs2)c(C)c1	0	28	0	0	0	0
CC(=O)Cn1c(CN2CCCCC2)nc2ccccc2c1=O	0	0	10µM	0	0	0
S=C(Nc1ccccc1)N1CCCCCCC1	0	0	0	?	0	0
Cc1cc(SCC(=O)c2cccs2)nc2ccccc12	0	42.3	0	0	0	73.4
CCC(Oc1ccccc1)C(=O)N1CCC(C(N)=O)CC1 (stereo not given)	0	18	0	-	0	42
COc1ccc(NC(=O)c2ccc(S(=O)(=O)N3CCOCC3)o2)cc1	0	0	0	0	0	0
O=C(Nc1nccs1)c1ccccc1[N+](=O)[O-]	0	0	0	?	0	0
Cc1occc1C(=O)N1CCCC(CO)(Cc2ccc(F)cc2F)C1 (stereo not given)	0	0	0	0	0	0
O=C(CCn1c(=O)sc2ccccc21)Nc1nccs1	0	33	-	0	0	0
CCN1C(=O)N(CC)C(O)(c2ccccc2)C1(O)c1ccccc1 (stereo not given)	0	0	0	-	0	0
CCN(CC)CCCN(C(=O)c1ccco1)c1nc(-c2ccc(Cl)cc2)cs1	0	0	1.5µM	?	0	0
O=C(c1ccc(-n2c(SCc3cc(F)ccc3F)nc3ccccc3c2=O)cc1)N1CCOCC1	0	0	?	0	0	0
CCc1ccc(-c2nc(NC(=O)c3ccc(OCC(=O)Nc4ccc(F)cc4)c(OC)c3)sc2C)cc1	0	0	0	?	0	0
COc1ccc(C)cc1N(C(=O)COc1cccc(F)c1)c1nc2ccccc2s1	0	0	0.738µM	?	0	0
O=C(CSc1nc2ccccc2o1)Nc1nccs1	0	28	0	?	0	0
CCCc1cc(NCCCO)n2c(nc3ccccc32)c1C#N	0	0	?	3.3µM	0	0
O=c1c2[nH]c3ccc(F)cc3c2ncn1CC1CCCO1 (stereo not given)	0	0	0	0	0	0
SMILES	AMA1-RON2 inh	CHX counter	Pf growth 48h	Pf growth 96h	SARS PLpro yeast	Shiga toxin inh
CCc1cc(=O)oc2cc(C)cc(OC(C)C(=O)NCc3ccncc3)c12 (stereo not given)	0	0	?	9.28µM	0	0
COc1ccc2c3c(cccc13)N(C)N=C2C	0	0	10µM	0	0	0
O=C(NCCN1CCCC1)c1cccc(Cl)c1	0	0	0	0	0	0
CN(CC(=O)Nc1ncn[nH]1)S(=O)(=O)c1cc(Cl)ccc1Cl	0	0	10µM	0	0	0
CC[C@H](C)[C@H](NC(=O)c1ccc(Cl)cc1)C(=O)OCC(=O)c1c(N)n(C)c(=O)n(C)c1=O	0	-	-	-	0	-
Cn1c(-c2ccsc2)c(-c2cccs2)c2cc(-c3ccc4cc[nH]c4c3)ccc21	0	-	2.1µM	?	0	-
Cc1ccc2nc(NCc3ccco3)c(C=NCc3ccco3)c(=O)n2c1	0	12	0	0	0	0
